Sampled rows, rich in hits. Any-hit rate of the full collection: about 3.5%.
MITF inh – MITF inhibitors, primary screen, biochemical, AlphaScreen, human; Microphthalmia-associated transcription factor (Homo sapiens), O75030; inhibition, % at 2.6 µM; AID 1259374, 2018; AlphaScreen MITF homodimerization, bead proximity signal; actives 0.91% (n = 650,000); in the data active = inhibition above about 50%
TEAD-YAP inh – TEAD-YAP interaction inhibition, primary screen, TEAD-YAP interaction inhibitor project, luminescence, HEK-TIYL cells. TEAD-Gal4/YAP UAS-luciferase luminescence. inhibition, % at 9.12 µM. actives 1.4% (n = 640,000); in the data active = inhibition above about 32%
FBW7 act – FBW7 E3 ligase activators, primary screen, biochemical, AlphaScreen, human | F-box/WD repeat-containing protein 7 (Homo sapiens), Q969H0 | AlphaScreen FBW7–phospho-cyclin E peptide binding, activator screen | normalized activity (activation), % at 26.1 µM | actives 0.13% (n = 650,000); in the data active = normalized activity above about 1.9%;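 also: purified mutant Fbw7 with reduced substrate affinity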
Target sequence (Q969H0 whole entry, looked up): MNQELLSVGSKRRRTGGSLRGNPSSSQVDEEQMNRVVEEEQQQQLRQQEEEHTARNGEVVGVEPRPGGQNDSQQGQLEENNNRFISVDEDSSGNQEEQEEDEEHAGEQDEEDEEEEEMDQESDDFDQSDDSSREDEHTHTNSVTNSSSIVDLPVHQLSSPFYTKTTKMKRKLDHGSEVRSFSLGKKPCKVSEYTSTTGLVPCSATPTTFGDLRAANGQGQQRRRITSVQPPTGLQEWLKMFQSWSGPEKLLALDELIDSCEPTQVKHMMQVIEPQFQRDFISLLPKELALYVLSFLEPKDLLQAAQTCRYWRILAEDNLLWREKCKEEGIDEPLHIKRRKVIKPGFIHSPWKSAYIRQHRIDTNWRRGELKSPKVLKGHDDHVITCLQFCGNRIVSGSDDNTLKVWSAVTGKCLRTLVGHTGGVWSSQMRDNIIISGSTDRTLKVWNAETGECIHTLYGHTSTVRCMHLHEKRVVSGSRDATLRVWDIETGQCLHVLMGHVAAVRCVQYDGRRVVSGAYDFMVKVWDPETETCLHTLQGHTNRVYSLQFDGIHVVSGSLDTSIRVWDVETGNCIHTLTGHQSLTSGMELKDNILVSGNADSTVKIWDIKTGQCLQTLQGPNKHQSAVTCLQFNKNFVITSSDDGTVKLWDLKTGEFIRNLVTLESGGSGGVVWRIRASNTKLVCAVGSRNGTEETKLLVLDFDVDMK
GPR151 ag – activators of human GPR151, primary screen, cell-based, PathHunter beta-arrestin, luminescence; activation, % at 11.2 µM; AID 1508602, 2020; PathHunter beta-arrestin GPR151 cells; G-protein coupled receptor 151 (Homo sapiens), Q8TDV0; actives 1% (n = 650,000); in the data active = activation above about 4.9%
MITF confirm – MITF inhibitors, retest of hits, confirmation, biochemical, AlphaScreen, triplicate; actives 16% (n = 4,700); AlphaScreen MITF homodimerization, biotin/His-MITF beads; inhibition, % at 2.6 µM; shares compounds with MITF inh;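 active = inhibition above a cutoff derived from the DMSO control wells, cut at about 28% in these data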;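 also: inhibitors lower the bead chemiluminescence by keeping MITF from dimerizing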
AS interf DR – AlphaScreen optical interference compounds, dose response, counter-screen, biochemical, HTS. shares compounds with MITF inh. AlphaScreen optical interference counterscreen, cell-free. IC50, µM. actives 6% (n = 480). AID 1259373, 2018; call rule not given here
AS interf ctr – AlphaScreen optical interference compounds, counter-screen for MITF inhibitor project, biochemical, triplicate; LysRS AlphaScreen counterscreen, signal interference; inhibition, % at 2.6 µM; actives 7.6% (n = 4,700); shares compounds with MITF inh;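 active = inhibition above a cutoff derived from the DMSO control wells, cut at about 30% in these data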
Numbers stand for hits; n = inactive; x = not tested or not shown.

SMILES	MITF inh	TEAD-YAP inh	FBW7 act	GPR151 ag	MITF confirm	AS interf ctr	others
N#CC1=C(SCC(=O)Nc2ccc(Cl)cc2)NC(=O)C(C#N)C12CCCCC2 (centres undefined)	n	n	n	n	x	x
C=CCNC(=O)Cn1nc(-c2ccccc2OC)ccc1=O	71.8	n	n	n	n	n
NNc1nc(NN)nc(Nc2cccc3ccccc23)n1	51	n	n	n	54	63
COc1ccccc1NC(=O)N1CCN(C)CC1	52	n	n	n	n	n
COc1ccc(CN2CCN(C/C=C/c3ccccc3)CC2)cc1O	62	n	n	n	n	n
CCOC(=O)c1ccc(-n2c(N)c(C#N)c3ncccc3c2=O)cc1	n	n	n	n	x	x
Cc1ccc(C)c(NC(=O)C(=O)NCC2CCCO2)c1 (centres undefined)	n	n	n	n	x	x
O=C(Cn1ccc(=NCc2ccccc2)cc1)c1ccc(Cl)cc1	n	n	n	n	x	x
O=C(CSc1nc2[nH]ncc2c(=O)n1-c1ccc(Br)cc1)NCc1cccs1	54	n	n	n	n	n
CN(C)c1c2c(c(C#N)c3nc4ccccc4n13)CCC2	n	n	n	n	x	x
CCOc1ccc(CN(CCc2ccc3c(c2)OCO3)Cc2cccc3ccccc23)cc1	53	n	n	n	n	n
CC(=O)c1ccc(NC(=S)NNC(=S)Nc2cccnc2)cc1	n	n	n	n	x	x
O=C1C(c2ccc(F)cc2)N(C2CCCC2)C(=O)CN1C1CCCCC1 (centres undefined)	n	n	n	n	x	x
Nc1ncc(-c2ccco2)nc1N1CCC(C(=O)O)CC1	73.1	n	n	n	n	n
COc1cccc(CN2CCN(C3CCCC3)CC2)c1	64.9	n	n	n	n	n
COc1ccc(CN2CCN(C(=O)c3ccccc3)CC2)c(OC)c1OC	n	n	n	n	x	x
COc1ccc(CN2CCN(Cc3ccc4c(c3)OCO4)CC2)cc1	64	n	n	n	n	n
Cc1ccc(CNC(=O)CSC2=Nc3ccccc3C3=NC(C(C)C)C(=O)N23)cc1 (centres undefined)	n	n	n	n	x	x
O=c1c2ccccc2nc(SCc2cc(F)cc3c2OCOC3)n1C1CCCCC1	69	n	n	n	n	n
COc1cc(CN2CCC(N3CCCC3)CC2)cc(OC)c1OC	58.3	n	n	n	n	n
COc1ccc(OC)c(NC(=O)c2cc3ccc(O)cc3oc2=Nc2ccc(C(=O)O)cc2)c1	55.4	n	n	n	79.1	n	AS interf DR=n
CC(C)Oc1ccc(NC(=O)c2cccc(Cl)c2)cc1	n	n	n	n	x	x
O=C1NC2(CCN(Cc3cccs3)CC2)Oc2ccccc21	n	n	n	n	x	x
Cc1ccccc1N(CCN1C(=O)c2cccc3c(Br)ccc(c23)C1=O)C(=O)c1ccc(C(=O)c2ccccc2)cc1	n	n	n	n	x	x
COC(=O)c1ccccc1NC(=O)Nc1ccc(Cl)cc1	n	n	n	n	x	x
SMILES	MITF inh	TEAD-YAP inh	FBW7 act	GPR151 ag	MITF confirm	AS interf ctr	others
COc1cc(CN2CCC(N3CCCCC3)CC2)cc(OC)c1OC	n	n	n	n	x	x
Cc1cnc(Nc2ccc(-n3ccnc3)cc2)nc1Nc1ccccc1	52.2	37.5	n	n	n	n
Cc1cc(C)cc(NCc2ccc3c(c2)OCO3)c1	67	n	n	n	n	n
CC1(C)C2CC=C(COCC(O)CNCc3cccnc3)C1C2 (centres undefined)	62	n	n	n	n	n
CC(=O)Nc1ccc(NC(=O)CN(c2ccc(C(C)C)cc2)S(C)(=O)=O)cc1	n	n	n	n	x	x
CCOc1ccc(C2C(C#N)=C(N)OC3=C2C(=O)CCC3)cc1 (centres undefined)	54	n	n	n	n	n
Cc1ccc(NC(=O)c2nccnc2CO)c(C)c1	n	n	n	n	x	x
CCOc1ccc(CN2CCC(N3CCN(C)CC3)CC2)cc1	70	n	n	n	n	n
CN1CCN(CCCOc2ccc(C#N)cc2)CC1	n	n	n	n	x	x
COc1ccc(CN(C)CCc2ccccn2)c(OC)c1OC	58	n	n	n	n	n
Cc1cc(NC(=O)c2cccc([N+](=O)[O-])c2)no1	n	n	n	n	x	x
CCOc1ccc(CN2CCC(C(=O)NCc3ccc(C)cc3)CC2)cc1	54	n	n	n	n	n
CCOc1cccc2cc(C(=O)Nc3ccc(Oc4ccc(Cl)cc4)cc3)c(=O)oc12	n	n	n	n	x	x
O=C(NCCCn1ccnc1)c1ccc(OC2CCN(CCc3ccccc3)CC2)cc1	69	n	n	n	n	n
CSc1nc(N)c2c(n1)NC1=C(C(=O)CC(C)(C)C1)C2c1ccncc1 (centres undefined)	n	n	n	n	x	x
N#Cc1c(NC(=O)Cc2ccccc2)sc2c1CCC2	n	n	n	n	x	x
CCc1ccc(CN2CCN(S(=O)(=O)c3ccccc3)CC2)cc1	55	n	n	n	n	n
COc1ccc(CN2CCN(Cc3cc(OC)c(OC)cc3OC)CC2)c(OC)c1	72.8	n	n	n	n	n
Nc1nc(SCC(=O)NC(=O)c2cccc([N+](=O)[O-])c2)n[nH]1	n	n	n	n	x	x
O=C(O)c1cccc(-n2cccc2/C=C2/NC(=O)N(c3ccc(Cl)cc3)C2=O)c1	60.9	n	n	n	35.5	n	AS interf DR=n
CCOC(=O)N1CCN(c2nc(C)nc3sc(C)cc23)CC1	54	n	n	n	n	n
C=CCNCCOCCOc1ccc(C)cc1Br	60	n	n	n	n	n
CC(=O)N1c2ccccc2NC2=C(C(=O)CC(C)(C)C2)C1c1ccc(-c2ccc([N+](=O)[O-])cc2C)o1 (centres undefined)	n	n	n	n	x	x
O=C1c2cccnc2C(=O)N1c1ccc(N2C(=O)c3cccnc3C2=O)c(Cl)c1	70.4	n	n	n	n	30.9
COCCNCCCCOc1c(Cl)cc(C)cc1Br	n	n	n	n	x	x
SMILES	MITF inh	TEAD-YAP inh	FBW7 act	GPR151 ag	MITF confirm	AS interf ctr	others
Oc1c(C(c2cccnc2)N2CCOCC2)cc(Cl)c2cccnc12 (centres undefined)	n	n	n	n	x	x
CCCc1nc(SCC(=O)c2ccc3c(c2)NC(=O)CO3)[nH]c(=O)c1CC	n	n	n	n	x	x
O=C1OC(OC(=O)c2ccco2)C(Nc2ccccc2)=C1Cl (centres undefined)	71	n	n	n	n	n
Oc1ccccc1CNC1CCN(Cc2ccccc2)CC1	n	n	n	n	x	x
N#CC1(C#N)[C@H](c2cccnc2)[C@@H](C(=O)c2ccccc2)N2c3ccc(Cl)cc3C=C[C@@H]21	n	n	n	n	x	x
O=[N+]([O-])c1ccc(CN2CCC(N3CCCC3)CC2)cc1	n	n	n	n	x	x

Screens from PubChem BioAssay.
